Screens from PubChem.
PTHR1 agonist = PTHR1 (human) receptor agonism; HEK293 GP2 PTHR1 cells, GloSensor cAMP luminescence, 1 h; Q03431; Potency, µM (titrated, usually from 115 µM), without a hit: at the top dose activation, hits mostly activators; AID 743266; 410,000 compounds, 0.075% hits; further: potency means the concentration at half of the fitted maximal effect; nearly all actives have a fitted effect of over 55% in size
Target sequence (Q03431 whole entry, looked up): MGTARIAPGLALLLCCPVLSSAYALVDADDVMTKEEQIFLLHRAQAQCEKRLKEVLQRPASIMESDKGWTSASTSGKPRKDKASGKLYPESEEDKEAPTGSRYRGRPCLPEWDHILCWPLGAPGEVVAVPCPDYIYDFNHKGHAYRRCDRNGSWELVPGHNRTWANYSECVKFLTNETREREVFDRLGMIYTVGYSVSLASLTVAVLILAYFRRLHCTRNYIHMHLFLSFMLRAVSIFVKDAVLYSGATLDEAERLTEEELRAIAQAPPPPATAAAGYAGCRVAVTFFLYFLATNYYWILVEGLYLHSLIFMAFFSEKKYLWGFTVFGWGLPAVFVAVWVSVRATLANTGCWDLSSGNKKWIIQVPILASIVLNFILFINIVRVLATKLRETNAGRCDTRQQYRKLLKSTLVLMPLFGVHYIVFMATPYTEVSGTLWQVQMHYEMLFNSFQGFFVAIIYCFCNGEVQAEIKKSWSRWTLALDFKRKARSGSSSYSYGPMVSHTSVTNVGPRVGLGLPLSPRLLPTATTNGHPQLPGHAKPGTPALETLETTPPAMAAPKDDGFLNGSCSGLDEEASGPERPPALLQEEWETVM
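HEK-293-derived GP2 cells expressing PTHR1 and a GloSensor cAMP reporter, 3,000/well, plated overnight, given luciferin plus IBMX (each 0.5 mM as added) for 1 h at 37 °C, then compound for 1 h at 37 °C. Luminescence was read after 15 min at room temperature.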
TDP43 rescue = rescues yeast growth from TDP-43 toxicity. Potency, µM (titrated, usually from 46.1 µM), for inactives: at the highest dose growth rescue (activation), hits mostly activators. 410,000 compounds, 1.8% hits. TDP-43 expressing yeast growth rescue, BacTiter-Glo, 24 h; further: potency means the concentration at half of the fitted maximal effect; % of control where 0% means no effect; nearly all actives have a fitted effect of over 50% in size
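Yeast expressing TDP-43 (pregrown in raffinose, seeded at OD600=0.02 in galactose medium) exposed to compounds 24 hr at 30 deg C. Growth read by BacTiter-Glo luminescence; rescue of toxicity appears as increased signal.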
FUS suppressor = rescues growth of FUS-expressing yeast; Potency, µM (series often up to 76.6 µM), usual class: activators; S. cerevisiae FUS-expressing, growth rescue, OD600, 24 h; 390,000 compounds, 0.24% hits; AID 1347120;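 further: potency means the concentration at half of the fitted maximal effect; plate controls were DMSO vehicle for no effect and reference control for full effect; nearly all actives have a fitted effect of over 55% in size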
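S. cerevisiae expressing FUS from galactose induction served as the toxicity model. Growth after 24hr at 30C, read as absorbance at 600 nm, indicates suppression of toxicity; compounds dosed at several concentrations.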
Abeta rescue = restores growth of yeast expressing A-beta42 peptide; AID 1347071; 410,000 compounds, 0.063% hits; yeast expressing A-beta42, growth rescue, OD600, 48 h; response scale: 0% DMSO, 100% iron-clioquinol control; Potency, µM (highest dose often 46.1 µM), actives largely listed as activators; further: potency means the concentration at half of the fitted maximal effect; nearly all actives have a fitted effect of over 55% in size
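Growth rescue measured by 600 nm absorbance after 48 h yeast culture at 30 C with compound. Values normalized between DMSO and an equimolar ferric chloride plus clioquinol control.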
LDHA inh = LDHA (human) enzyme inhibition | P00338 | purified LDHA, NADH/diaphorase-resazurin fluorescence; stronger effect = lower value | activity change, % (values are at about 110 or 230 µM) | 480,000 compounds, 0.15% hits; in the data active means activity change below about -30%; inconclusive means mostly about -25% to -30%;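 further: plate controls were DMSO wells for no effect and wells without enzyme for full effect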
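Remaining NADH was detected by diaphorase (0.133 mg/mL) converting 37 µM resazurin to fluorescent resorufin, read at 0 and 20 minutes. The preceding 5-minute room-temperature reaction used 2 nM LDHA, 0.2 mM sodium pyruvate and 0.06 mM NADH at pH 7.4.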
aSyn rescue = alpha-synuclein toxicity inhibition in yeast | Potency, µM (top dose mostly 46.1 µM), for the others: at the highest dose growth rescue (activation), actives largely listed as activators | 370,000 compounds, 0.14% hits | Yeast expressing alpha-synuclein, growth rescue, BacTiter-Glo, 24 h; further: potency means the concentration at half of the fitted maximal effect; % of control where 0% means no effect; nearly all actives have a fitted effect of over 65% in size
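Rescue of yeast growth: cells expressing toxic alpha-synuclein, induced in galactose at OD600 0.02, incubated with compound 24 h at 30 C. ATP luminescence quantified growth; inhibitors of toxicity appear as activators.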
An asterisk follows results filed as active; i = inactive; ? = inconclusive; · = no result shown; [ ] = remark or other dose. Only some compounds are listed: those with a hit (about 1.9% of all), similar ones and a draw of the others. Unless noted, the call rests on the fitted dose curve; in most records, active means well fitted curve in the direction sought with a large enough effect; inconclusive means small, poorly fitted or top-dose-only effect, or another doubt; inactive means no such curve, though single readings can be large; an effect the other way counts as inactive or inconclusive.

SMILES	PTHR1 agonist	TDP43 rescue	FUS suppressor	Abeta rescue	LDHA inh	aSyn rescue
COc1ccc(Br)cc1/C=C(/C#N)C(=O)C(C)(C)C	·	·	·	·	0	·
O=C(c1ccc(N2CCN(C(=O)c3ccc(F)cc3F)CC2)cc1)c1cccc(F)c1	-32%	18µM*	i	i	-3	10%
CCSC1=N/C(=C\c2ccccc2)C(=O)N1c1ccc(OC)cc1	i	-2%	i	i	-4	-3%
COc1ccc(-c2ccc(=O)n(CC(=O)N3CCC(Cc4ccccc4)CC3)n2)cc1	·	·	·	·	10	·
CC(=O)N=c1nc(-c2ccccc2)n(-c2ccccc2)s1	·	·	·	·	-32*	-14%
CCCc1nnc(NC(=O)c2nc(S(=O)(=O)Cc3ccc(C)cc3)ncc2Cl)s1	-38%	11µM*	i	i	3	17%
Cc1ccccc1C(=O)Nc1cccc(NC(=S)NC(=O)c2cccs2)c1	i	12%	i	i	-6	-3%
C#CCNCc1ccc(F)cc1	·	·	·	·	3	·
COc1ccc(S(=O)(=O)Nc2cc3c4c(c2)CCN4C(=O)CC3)cc1	i	0%	i	i	0	-5%
CC1(C)CC(N2CCN(CCO)CC2)=CC(=S)N1	i	?	i	i	-2	18µM*
Oc1ccc(-c2nc3ccccc3s2)cc1	-90%	35µM*	i	i	1	-17%
Cc1cc(NS(=O)(=O)c2ccc(-c3ccccc3)cc2)no1	-5%[57.5 µM]	10µM*	i	?	-10	5%
COc1ccccc1N1CCN(C(=O)CCNS(=O)(=O)c2ccc(Br)s2)CC1	-34%	22µM*	i	i	-3	?
O=[N+]([O-])c1cc(/C=N/N2CCOCC2)cs1	i	?	i	i	-8	3%
Cc1ccc(NC(=O)c2ccc(-n3cccn3)c([N+](=O)[O-])c2)cc1	-54%[57.5 µM]	-7%	i	i	-8	-9%
C=CCOc1nc2c(c(=O)n(Cc3ccc(Br)cc3)c(=O)n2C)n1C	·	·	·	·	2	·
COc1ccccc1N1CCN(C(=O)CSc2nnc3c(=O)n(-c4cccc(F)c4)ccn23)CC1	·	·	·	·	-4	·
Cn1c(=O)c2nc(-c3ccccc3)oc2c2ccccc21	i	10µM*	i	i	-5	?
CCN(CC(=O)Nc1cc(Cl)ccc1OC)CC(=O)NC1CCS(=O)(=O)C1 (stereo not given)	-50%	21%	i	i	-36*	7%
COc1ccccc1CN1CC(C(=O)NCCCc2ccc(F)cc2)CCC1=O (stereo not given)	i	-4%	16µM*	i	-2	-2%
CN1CCCN(C2C3CC4CC(C3)CC2C4)CC1 (stereo not given)	-9%	-5%	i	i	-17	1%
COc1ccccc1N1CCN(C(=O)c2ccc(-c3ccc(Cl)cc3)o2)CC1	-42%	16µM*	?	i	-5	3%
CCC(=O)N1CCN(c2ccc(Cl)cc2NC(=O)c2ccc3c(c2)OCCO3)CC1	-3%[57.5 µM]	25µM*	?	i	-1	1%
CCCCCn1nc(C(=O)OCc2ccc(C(=O)OC)cc2)c2ccccc2c1=O	·	·	·	·	3	·
COc1ccc(Cl)cc1NC(=O)COC(=O)Cc1cccs1	i	10µM*	i	i	-8	7%
Cc1cc(Nc2cccc(C(F)(F)F)c2)nc2ccc(NC(=O)c3cncc(Br)c3)cc12	-35%	14%	?	i	0	·
COC1=CC(=O)OC(c2cccc(Cl)c2)C1 (stereo not given)	i	?	i	i	-11	9%
Cc1ccc(CCNC(=O)c2ccc3c(c2)N(Cc2ccccc2)C(=O)c2ccccc2S3=O)cc1 (stereo not given)	-33%	-2%	i	i	-1	·
O=C(COc1ccc2c(c1)CCC2)NCc1ccc(Cl)cc1	-6%	?	i	i	2	?
Cc1cc(=O)oc2cc(OCCOC(C)C)ccc12	·	·	·	·	2	·
